# Experimental data reported in paper PMC12431657, “Discovery and mechanistic insights of dibenzoylmethane as a broad spectrum inhibitor of coronavirus” (PLOS Pathogens, 2025).
# Hit rate of the full screen: of about 3,300 compounds, about 60 (2%) showed an effect of 50% or more. Many of the other results were omitted from the sample, so strong results are more common in it than they were.
# System: HCoV-OC43
# Set-up: species or system RD; HTS, protection from HCoV-OC43 induced cell death, luminescent cell viability (CellCounting-Lite 2.0), inhibition rate
# Details: 24 h post infection, 1 h compound pre-incubation; 10 µM; inhibitor
row,Compound,OC43 Inhibition rate [%]
1,COc1cc2c(cc1OC)-c1cc3ccc4c(c3c(=O)n1CC2)OCO4 [8-Oxoepiberberine],10.1
2,CC(=O)c1cc2c(CO)cc(O)cc2oc1=O [Armillarisin A],-0.4
3,COc1ccc(-c2oc3c(CC=C(C)C)c(O)cc(O)c3c(=O)c2O[C@@H]2O[C@@H](C)[C@H](O)[C@@H](O)[C@H]2O)cc1 [Baohuoside I],70.2
4,CC1(C)CCC[C@]2(C)[C@H]3CCO[C@]3(C)CC[C@@H]12 [Ambroxide],-0.5
5,CCC/C=C1\OC(=O)C2=C1CC[C@@H](O)[C@H]2O [Senkyunolide H],-0.5
6,Nc1ncnc2c1ncn2[C@@H]1O[C@H](CO)C[C@H]1O [Cordycepin],-0.3
7,CCC/C=C1\OC(=O)C2=C1CC[C@H](O)[C@H]2O [Senkyunolide I],-0.4
8,CC(C)=CCc1cc(-c2coc3cc(O)cc(O)c3c2=O)cc(O)c1O [Glycyrrhisoflavone],2.1
9,O=c1cc(-c2ccc(O)cc2)oc2c([C@@H]3O[C@H](CO)[C@@H](O)[C@H](O)[C@H]3O)c(O)c([C@@H]3OC[C@@H](O)[C@H](O)[C@H]3O)c(O)c12 [Vicenin-1],-1.7
10,CC(C)=CCc1c(O)cc(O)c2c(=O)c(-c3ccc(O)cc3)coc12 [Lupiwighteone],63.3
11,C=C1[C@@H](C)[C@H]2[C@H](Cc3ccccc3)NC(=O)[C@]23OC(=O)/C=C/[C@H](O)CCC[C@@H](C)C/C=C/[C@H]3[C@@H]1O [Cytochalasin B],63
12,OC[C@H]1O[C@@H](Oc2cc(/C=C/c3cc(O)cc(O)c3)ccc2O)[C@H](O)[C@@H](O)[C@@H]1O [Piceatannol 3'-O-glucoside],2
13,CC(C)=CCc1c(-c2ccc(O)cc2O)oc2c(CC=C(C)C)c(O)cc(O)c2c1=O [Mulberrin],51.7
14,O=c1cc(-c2ccccc2)oc2c1ccc1ccccc12 [Alpha-Naphthoflavone],65.1
15,CC(C)=CCc1cc(-c2coc3cc(O)ccc3c2=O)ccc1O [Neobavaisoflavone],18.1
